Compounds without any hit were thinned out: in the full panel of roughly 83,000, 20% have a hit.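 For each line, cells grew in 96-well plates with the test compound present at a single concentration for 48 hours.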 Values without a mark were called inactive. Active and inactive are the calls of the source. Rule for the calls: active = growth percent below 10; inactive = the rest.

The subject of the experiment is HL-60(TB) leukemia. Nature of the experiment: NCI-60 one-dose screen, 48 h (100 = growth as untreated, 0 = no growth, -100 = all killed). The settings on record: 10 µM unless noted.
With `N#Cc1ccc(-c2ccc(-c3cccs3)o2)cc1F`, the growth was 89.3%.
For the compound `O=C1CCC/C=C\C[C@H]2C=CC(=O)/C2=C/C[C@H](CCc2cccc(C(F)(F)F)c2)O1`, the growth is -25.5% (active).
As to `CCOC(=O)c1c(C)c2c(n1Cc1ccccc1)CSc1cc(C#N)c(=O)[nH]c1-2`, the growth was 76.8% [100 µM].
With `Oc1cccnc1CN1CCCC1`, the growth was 100%.
With `COc1cc(-c2nc3sc(C)cn3c2/C=C2\C(=O)Nc3ccccc32)c(Br)c(OC)c1OC`, the growth was -7.35% (active).
`COc1cc2oc3cc(C)oc(=O)c3c2cc1OC`: the growth is 80.3%.
For `COc1cc2c(cc1NC(=O)C(F)(F)F)-c1ccc(NC(=O)C(F)(F)F)cc1C2` the value was 99.3%; for `CC(C)[C@@H]1C=C2CC[C@H]3[C@](C)(CN)CCC[C@]3(C)[C@H]2CC1`, 70.1%; for `CC(/C=C1\SC(=S)N(CC(=O)NC(Cc2c[nH]c3ccccc23)C(=O)O)C1=O)=C\c1ccccc1` (configuration not stated), 100%.
Take `O=C(O)c1cccc(CN2CCN(c3cc4c(cc3F)c(=O)c(C(=O)O)cn4C3CC3)CC2)c1O`: the growth is 99.4%.
The value for `Cc1cc(N2CCN(c3ccnc4cc(Cl)ccc34)CC2)nc(N2CCOCC2)n1` was 69.5%.
The value for `COc1cc(/C=C/C(=O)CC(=O)/C=C/c2ccc(O)c(OC)c2)ccc1O` was 0.358% (active); that for `CC[N+](CC)(CCOCCOCC[N+](CC)(CC)Cc1ccc([N+](=O)[O-])cc1)Cc1ccc([N+](=O)[O-])cc1` was 93.4%.
Take `COc1cc(-c2cc(-c3ccc(C)cc3)nc3nc(N)[nH]c(=O)c23)ccc1Oc1ccnc2cc(Cl)ccc12`: the growth is 56.2%.
Regarding `CCN(CC)CCNc1ccc([N+](=O)[O-])c2sc3cc(Cl)ccc3c(=O)c12`, the growth was 54.7%.
Consider `Fc1ccc(C(c2ccc(F)cc2)C(Cl)Cl)cc1`, for which the growth is 85.7%.
Take `CCNC(=O)Oc1ccc[nH]c1=O`: the growth is 94.1%.
The value for `C/C(=N\NC(N)=S)C(C)(C)O` was 102%.
For `NC(=O)c1cc(I)ccc1NC(=O)/C=C/c1ccccc1Cl` the value was -34.5% (active); for `COC1=CC=CC2(OC)C3(O)CCCc4cccc(c43)N3C(=O)COC132` (configuration not stated), 98.6%.
Consider `O=C(O)C1CCCCN1c1nc(Cl)nc(Cl)n1` (configuration not stated), for which the growth was 97.8%.
The value for `CCC(=O)Nc1ccccc1C#C/C=C\C#Cc1ccccc1C(F)(F)F` was 17.3%; that for `CCOC(=O)/C=C1\S/C(=N\Nc2cc(=O)[nH]c3ccc(OC)cc23)N(c2ccccc2)C1=O` was 96.1%; that for `CC(C)Sc1nc(NNC(N)=S)c(C#N)c(-c2ccc(F)cc2)n1` was 94.9%.
For the compound `CC(=O)[C@@H]1CC[C@]2(COS(=O)(=O)c3ccc(C)cc3)CC[C@]3(C)[C@H](CC[C@@H]4[C@@]5(C)CCCNC(C)(C)[C@@H]5CC[C@]43C)[C@@H]12`, the growth was 28.1%.
Turning to `O=C(N/N=C/[C@@H](O)[C@H](O)[C@H](O)CO)c1ccc(NC(=O)c2cccnc2)cc1`, the growth is 99.4%.
With `CN(C)c1ccc(/C=N/NC(=O)CSc2nc3sc4c(c3c(=O)n2-c2ccccc2)CCCCC4)cc1`, the growth is 86.8%.
For `COC12C=C/C(=C(/C(=O)OCc3cncnc3)C(=O)CCCCCCCCC3(OC)C=C/C(=C(/C(=O)OCc4cncnc4)C(=O)CCCCCCCC1)O3)O2` the value was -27.4% (active); for `CN(C)CC(O)c1ccc2cc(Br)c3ccccc3c2c1` (configuration not stated), 43.7%; for `CC1CN(S(=O)(=O)c2oc(-c3ccc(Cl)cc3)nc2C#N)CC(C)O1` (configuration not stated), 23.4%.
As to `COc1cc2oc(-c3ccc(O)cc3)cc(=O)c2c(O)c1-c1c(OC)cc(O)c2c(=O)cc(-c3ccc(O)cc3)oc12`, the growth is 0.122% (active).
Turning to `CC(=O)O[C@H]1CC[C@@]2(C)[C@@H](CC[C@@H]3[C@@H]2CC[C@@]2(C)[C@H]3CC[C@]2(O)C(C)=O)C1`, the growth was 93.5%.
For `NNc1ccc(S(N)(=O)=O)cc1`, the growth is 75.9%.
With `COC(=O)[C@]1(C)CCC[C@]2(C)[C@H]3C[C@@H]4[C@H]5[C@@H]6CC/C(=N\OCC/C(N)=N/O)[C@H]5[C@@]3(CC[C@H]21)CC4(C(C)C)O6`, the growth is 30.6%.
With `Cc1ccc(Nc2nc(N)nc(CSCC(=O)NN)n2)cc1`, the growth was 20.5%.
As for `OC(c1ccccc1)(c1ccccc1)C(F)(F)F`, the growth was 77.1%.
For `CC1=CN2C(=O)C3C4=C(CCCC4)SC3N=C2CN1c1c(C)cccc1C` (configuration not stated) the value was -9.4% (active).

The values above are taken from PubChem BioAssay (NCI).
